SMILES strings stand for the structures.
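Note: KINOMEscan kinase panel screen.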

For one experiment, the system named is CLK2. The settings on record: concentration: 1 μM, replicates: in singlicate; n = 1.
`COc1ccc(Nc2nccc(N3CCC(NC(=O)c4cc5ccccc5s4)C3)n2)cc1` (stereo not drawn) [GSK1379738]: the “%Inh” value amounted to 7%.
With `Cc1ccc(-c2nc(Nc3ccncc3)c3ccccc3n2)s1` [GSK189015], the “%Inh” value is 0%.
On the same count and under the same terms, as for `Cn1cncc1C(=O)NC1CCN(c2ccnc(Nc3ccc(F)cc3)n2)C1` (stereo not drawn) [GSK1379717], the figure is 0%.
The same measure, in the same setting: as for `COc1ccc(Nc2nccc(N3CCC(NC(=O)C(C)c4ccc(Cl)cc4)C3)n2)cc1` (stereo not drawn) [GSK1379735], the figure is 13%; as for `COc1nccc(-c2c(-c3ccc(F)cc3)ncn2CCCN2CCOCC2)n1` [SB-282852], 0%; as for `Cc1ccccc1Cn1ccn2c(=O)cc(N3CCOCC3)nc12` [GSK2269905], 0%.
As for `CS(=O)(=O)CCNCc1nc(-c2ccc3ncnc(Nc4ccc5c(cnn5Cc5ccccc5)c4)c3c2)cs1.Cl.Cl` [GW569716], the “%Inh” value was 0%.
As to `O=C1NC(=O)C(c2ccc(Cl)cc2)=C1Nc1ccc(O)cc1` [SB-340867], the “%Inh” value is 65%.
On the same count and under the same terms, as for `Cc1cccc2c(-c3ccncn3)c(-c3ccc(F)cc3)nn12` [GW515532], the figure is 0%.
With `Cn1cncc1-c1cc2c(Nc3ccc(OCc4ccccc4)cc3)ncnc2cn1` [GW281179], the “%Inh” value is 0%.
For the compound `CCn1c(-c2ccccc2)nc2cnccc21` [SB-733416], the “%Inh” value is listed as 0%.
In the case of `Nc1ncnc2occ(-c3ccc4c(c3)CCN4C(=O)Cc3cc(F)ccc3F)c12` [GSK2645446], the “%Inh” value is listed as 0%.
On the same count and under the same terms, under `c1ccc(-c2ccnc3[nH]ccc23)cc1` [SB-693578] stands 8%; under `O=C(Nc1n[nH]c2cc(-c3ccsc3)ccc12)C1CC1` [SB-732932], 21%.
On to `COc1ccc(Nc2nccc(NCCNC(=O)Nc3cc(C)ccc3C)n2)cc1` [GSK1379899], for which the “%Inh” value is 0%.
On the same count and under the same terms, under `Cc1ccc(NC(=O)Nc2ccccc2F)cc1-c1ccc(C(=O)Nc2ccncc2)cc1` [GSK1398477] stands 0%; under `Cl.Cl.Cl.N#Cc1ccc(CCNc2nccc(-c3cccc(CN4CCNCC4)c3)n2)cc1` [GSK2137462], 23%; under `O=C1NC(=O)C(c2ccc(Cl)cc2)=C1Nc1cccc(Cl)c1` [SB-317651], 34%.
Still for that read-out and setting: under `Cc1ccccc1-c1cc(-c2c[nH]nc2-c2ccccn2)ccn1` [GW680061] stands 0%; under `Fc1ccc(-c2nc3n(c2-c2ccncc2)CCS3)cc1` [GI98581], 0%.
Same read-out and setting: as for `CC(C)c1ccc(O)cc1Nc1ccnc2ccc(C(F)(F)F)cc12` [GW482059], the figure is 4%.
On to `CC(=O)c1cccc(NC(=O)NC2CCN(c3ccnc(Nc4ccc(F)cc4)n3)C2)c1` (stereo not drawn) [GSK1379710], for which the “%Inh” value was found to be 3%.
`Cc1nccc(-c2c(-c3ccc(F)cc3)ncn2CCCN2CCOCC2)n1.Cl` [SB-282975]: the “%Inh” value came to 5%.
Same read-out and setting: under `O=C(Nc1n[nH]c2nc(-c3ccco3)c(Br)cc12)C1CCN(Cc2ccccc2)C1.O=C(O)[C@H](O)[C@@H](O)C(=O)O` (stereo not drawn) [SB-742034] stands 0%; under `O=c1cc(N2CCOCC2)nc2n(Cc3cccc(Cl)c3Cl)c3ccccc3n12` [GSK2299009], 2%.
With `Cn1cnc2c(N)ncnc21` [SKF-97623], the “%Inh” value turned out to be 0%.
Still for that read-out and setting: under `CNCc1ccc2nc(NC(=O)c3ccc(C(C)(C)C)cc3)cn2c1` stands 22%; under `COc1ccc(CSc2nnc(-c3ccc4nccn4c3)o2)cc1C(F)(F)F`, 91.9%.
Regarding `O=C(Nc1n[nH]c2nc(-c3cccs3)c(Br)cc12)C1CCCC1` [SB-743341], the “%Inh” value was determined as 18%.
Consider `Nc1nccc(-c2c(-c3ccc(F)cc3)ncn2C2CCN(Cc3ccccc3)CC2)n1` [SB-219980], for which the “%Inh” value was 6%.
In the case of `Cc1ccc(NC(=O)Nc2ccc(Cl)c(C(F)(F)F)c2)cc1-c1ccc(C(=O)Nc2ccncc2)cc1` [GSK1398470], the “%Inh” value is listed as 3%.
On to `COc1ccc(CSc2nnc(-c3ccc4c(c3)CCO4)o2)cc1`, for which the “%Inh” value stood at 28%.
Turning to `NS(=O)(=O)c1cccc(N/C=C2\C(=O)Nc3ccc(S(=O)(=O)Cc4c(Cl)cccc4Cl)cc32)c1` [GSK398099], the “%Inh” value is recorded as 33%.
As to `CNc1nc(-c2ccc3c(N)n[nH]c3c2)cc(N2C[C@@H](C(=O)NC3CCCCC3)OC[C@H]2C)n1` [GSK2375584], the “%Inh” value worked out at 0%.
Take `CS(=O)(=O)Cc1ccc(Nc2nccc(-c3c(-c4cccc(NC(=O)C5CCCCC5)c4)nn4ncccc34)n2)cc1` [GSK350559]: the “%Inh” value is given as 10%.
The same measure, in the same setting: as for `COC(=O)c1cccc(NC(=O)NC2CCN(c3ccnc(Nc4ccc(OC)cc4)n3)C2)c1` (stereo not drawn) [GSK1379746], the figure is 100%.

A further experiment relates to CLK3. To be noted: concentration: 1 μM, replicates: in singlicate; n = 1.
In the case of `COc1ccc(Nc2nccc(N3CCC(NC(=O)c4cc5ccccc5s4)C3)n2)cc1` (stereo not drawn) [GSK1379738], the “%Inh” value turned out to be 4%.
Same read-out and setting: under `Cc1ccc(-c2nc(Nc3ccncc3)c3ccccc3n2)s1` [GSK189015] stands 0%.
On the same count and under the same terms, under `Cn1cncc1C(=O)NC1CCN(c2ccnc(Nc3ccc(F)cc3)n2)C1` (stereo not drawn) [GSK1379717] stands 0%; under `COc1ccc(Nc2nccc(N3CCC(NC(=O)C(C)c4ccc(Cl)cc4)C3)n2)cc1` (stereo not drawn) [GSK1379735], 0%; under `COc1nccc(-c2c(-c3ccc(F)cc3)ncn2CCCN2CCOCC2)n1` [SB-282852], 0%.
Still for that read-out and setting: under `Cc1ccccc1Cn1ccn2c(=O)cc(N3CCOCC3)nc12` [GSK2269905] stands 28%; under `CS(=O)(=O)CCNCc1nc(-c2ccc3ncnc(Nc4ccc5c(cnn5Cc5ccccc5)c4)c3c2)cs1.Cl.Cl` [GW569716], 1%; under `O=C1NC(=O)C(c2ccc(Cl)cc2)=C1Nc1ccc(O)cc1` [SB-340867], 0%.
On to `Cc1cccc2c(-c3ccncn3)c(-c3ccc(F)cc3)nn12` [GW515532], for which the “%Inh” value was 100%.
Same read-out and setting: under `Cn1cncc1-c1cc2c(Nc3ccc(OCc4ccccc4)cc3)ncnc2cn1` [GW281179] stands 0%.
Consider `CCn1c(-c2ccccc2)nc2cnccc21` [SB-733416], for which the “%Inh” value worked out at 0%.
Same read-out and setting: as for `Nc1ncnc2occ(-c3ccc4c(c3)CCN4C(=O)Cc3cc(F)ccc3F)c12` [GSK2645446], the figure is 0%; as for `c1ccc(-c2ccnc3[nH]ccc23)cc1` [SB-693578], 29%; as for `O=C(Nc1n[nH]c2cc(-c3ccsc3)ccc12)C1CC1` [SB-732932], 0%.
Same read-out and setting: under `COc1ccc(Nc2nccc(NCCNC(=O)Nc3cc(C)ccc3C)n2)cc1` [GSK1379899] stands 6%; under `Cc1ccc(NC(=O)Nc2ccccc2F)cc1-c1ccc(C(=O)Nc2ccncc2)cc1` [GSK1398477], 3%.
The same measure, in the same setting: as for `Cl.Cl.Cl.N#Cc1ccc(CCNc2nccc(-c3cccc(CN4CCNCC4)c3)n2)cc1` [GSK2137462], the figure is 0%; as for `O=C1NC(=O)C(c2ccc(Cl)cc2)=C1Nc1cccc(Cl)c1` [SB-317651], 2%; as for `Cc1ccccc1-c1cc(-c2c[nH]nc2-c2ccccn2)ccn1` [GW680061], 0%.
Consider `Fc1ccc(-c2nc3n(c2-c2ccncc2)CCS3)cc1` [GI98581], for which the “%Inh” value amounted to 0%.
As to `CC(C)c1ccc(O)cc1Nc1ccnc2ccc(C(F)(F)F)cc12` [GW482059], the “%Inh” value stood at 0%.
Same read-out and setting: under `CC(=O)c1cccc(NC(=O)NC2CCN(c3ccnc(Nc4ccc(F)cc4)n3)C2)c1` (stereo not drawn) [GSK1379710] stands 14%; under `Cc1nccc(-c2c(-c3ccc(F)cc3)ncn2CCCN2CCOCC2)n1.Cl` [SB-282975], 18%; under `O=C(Nc1n[nH]c2nc(-c3ccco3)c(Br)cc12)C1CCN(Cc2ccccc2)C1.O=C(O)[C@H](O)[C@@H](O)C(=O)O` (stereo not drawn) [SB-742034], 0%.
Still for that read-out and setting: under `O=c1cc(N2CCOCC2)nc2n(Cc3cccc(Cl)c3Cl)c3ccccc3n12` [GSK2299009] stands 1%.
As to `Cn1cnc2c(N)ncnc21` [SKF-97623], the “%Inh” value is on record as 2%.
As to `CNCc1ccc2nc(NC(=O)c3ccc(C(C)(C)C)cc3)cn2c1`, the “%Inh” value was determined as 0%.
Still for that read-out and setting: under `COc1ccc(CSc2nnc(-c3ccc4nccn4c3)o2)cc1C(F)(F)F` stands 12%.
Still for that read-out and setting: under `O=C(Nc1n[nH]c2nc(-c3cccs3)c(Br)cc12)C1CCCC1` [SB-743341] stands 31%.
In the case of `Nc1nccc(-c2c(-c3ccc(F)cc3)ncn2C2CCN(Cc3ccccc3)CC2)n1` [SB-219980], the “%Inh” value turned out to be 0%.
The same measure, in the same setting: as for `Cc1ccc(NC(=O)Nc2ccc(Cl)c(C(F)(F)F)c2)cc1-c1ccc(C(=O)Nc2ccncc2)cc1` [GSK1398470], the figure is 0%.
Still for that read-out and setting: under `COc1ccc(CSc2nnc(-c3ccc4c(c3)CCO4)o2)cc1` stands 0%; under `NS(=O)(=O)c1cccc(N/C=C2\C(=O)Nc3ccc(S(=O)(=O)Cc4c(Cl)cccc4Cl)cc32)c1` [GSK398099], 4%.
`CNc1nc(-c2ccc3c(N)n[nH]c3c2)cc(N2C[C@@H](C(=O)NC3CCCCC3)OC[C@H]2C)n1` [GSK2375584]: the “%Inh” value was 0%.
The same measure, in the same setting: as for `CS(=O)(=O)Cc1ccc(Nc2nccc(-c3c(-c4cccc(NC(=O)C5CCCCC5)c4)nn4ncccc34)n2)cc1` [GSK350559], the figure is 24%; as for `COC(=O)c1cccc(NC(=O)NC2CCN(c3ccnc(Nc4ccc(OC)cc4)n3)C2)c1` (stereo not drawn) [GSK1379746], 0%.

Source of the values: paper PMC5540273 (PLoS ONE, 2017).
